These results are taken from PubChem BioAssay (NCATS).

A number with no mark means an inactive call. Records with an inconclusive call do not appear. Entries that show only a call come without a potency. The source made the active and inactive calls. Calls come from the whole dose curve; as a rule, active = well fitted curve in the direction sought with a large enough effect; inconclusive = small, poorly fitted or top-dose-only effect, or another doubt; inactive = no such curve, though single readings can be large; an effect the other way counts as inactive or inconclusive.

Test system in the first experiment: not listed separately
The experiment is described as follows: Cellular Toxicity (caspase-3) HUV-EC-C (AID 656). Particulars: HUV-EC-C cells, caspase-3 activation (apoptosis), vehicle = 0, 100 µM tamoxifen = 100%; series mostly up to 92.2 µM. Summed up:
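Read-out: luminescence proportional to caspase 3/7 activity, measured 20 min after adding Caspase-Glo 3/7 reagent. Cells (HUV-EC-C) had received compound for 16 hr at 37°C. Increases relative to DMSO and 100 uM tamoxifen gave concentration-response AC50 values.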
Turning to `COC(=O)[C@H]1[C@H]2C[C@@H]3c4[nH]c5cc(OC)ccc5c4CCN3C[C@H]2C[C@@H](OC(=O)c2cc(OC)c(OC)c(OC)c2)[C@@H]1OC`, the call was inactive.

Take `CCCCOCCOCCOCc1cc2c(cc1CCC)OCO2`: the outcome was inactive.

Consider `O=c1[nH]c(=O)n([C@H]2C[C@H](O)[C@@H](CO)O2)cc1Br`, for which the result was inactive.

For `NC(=Nc1ccccc1)Nc1ccccc1`, the compound was called inactive.

For the compound `Nc1ncn([C@@H]2O[C@H](CO)[C@@H](O)[C@H]2O)c(=O)n1`, the compound was classed as inactive.

Test system in another experiment: not listed separately
Put plainly: Cellular Toxicity (caspase-3) SHSY5Y (AID 657). The conditions noted are these: SH-SY5Y caspase-3 activation, DMSO zero, 10 µM staurosporine = 100%; series mostly up to 91.7 µM. In outline:
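Cells plated and incubated 5 h at 37 °C, dosed over a concentration range, incubated 16 h, then given Caspase-Glo 3/7 reagent for 1 h at room temperature before luminescence reading. Staurosporine (10 uM) defined full stimulation.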
On to `COC(=O)[C@H]1[C@H]2C[C@@H]3c4[nH]c5cc(OC)ccc5c4CCN3C[C@H]2C[C@@H](OC(=O)c2cc(OC)c(OC)c(OC)c2)[C@@H]1OC`, for which the outcome was inactive.

Take `CCCCOCCOCCOCc1cc2c(cc1CCC)OCO2`: the outcome was inactive.

Turning to `O=c1[nH]c(=O)n([C@H]2C[C@H](O)[C@@H](CO)O2)cc1Br`, the call was inactive.

For the compound `NC(=Nc1ccccc1)Nc1ccccc1`, the outcome was inactive.

`Nc1ncn([C@@H]2O[C@H](CO)[C@@H](O)[C@H]2O)c(=O)n1`: the compound was classed as inactive.

Test system in a further experiment: not listed separately
The experiment is described as follows: Cellular Toxicity (caspase-3) BJ (AID 658). Particulars: BJ fibroblasts, luminescence, normalized: DMSO 0%, staurosporine 100%; series mostly up to 91.7 µM. In outline: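 Readout: Caspase-Glo 3/7 luminescence increase in BJ cells after 16 hr treatment at 37 °C. Staurosporine and tamoxifen served as positive controls; AC50 values came from Hill modelling of data normalized to DMSO and 10 uM staurosporine.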
On to `CCCCOCCOCCOCc1cc2c(cc1CCC)OCO2`, for which the compound was classed as inactive.

Consider `O=c1[nH]c(=O)n([C@H]2C[C@H](O)[C@@H](CO)O2)cc1Br`, for which the call was inactive.

In the case of `NC(=Nc1ccccc1)Nc1ccccc1`, the outcome was inactive.

For `Nc1ncn([C@@H]2O[C@H](CO)[C@@H](O)[C@H]2O)c(=O)n1`, the compound was classed as inactive.

Test system in the next experiment: not listed separately
The experiment is described as follows: Cellular Toxicity (caspase-3) MRC-5 (AID 659). Note: potency is the fitted concentration of half-maximal effect. Particulars: MRC-5 cells, luminescence; Potency: caspase-3 activation; series mostly up to 91.7 µM. Summed up: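 Concentration-dependent caspase 3/7 activation is measured in human normal lung fibroblasts (MRC-5) following 16-hour treatment. AC50 values come from standard Hill-equation modeling of luminescence normalized to DMSO and 10 uM staurosporine.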
On to `COC(=O)[C@H]1[C@H]2C[C@@H]3c4[nH]c5cc(OC)ccc5c4CCN3C[C@H]2C[C@@H](OC(=O)c2cc(OC)c(OC)c(OC)c2)[C@@H]1OC`, for which the Potency is 31.6 µM (active).

`CCCCOCCOCCOCc1cc2c(cc1CCC)OCO2`: the Potency result was “inactive”.

With `O=c1[nH]c(=O)n([C@H]2C[C@H](O)[C@@H](CO)O2)cc1Br`, the Potency entry was “inactive”.

Take `NC(=Nc1ccccc1)Nc1ccccc1`: the Potency entry was “inactive”.

On to `Nc1ncn([C@@H]2O[C@H](CO)[C@@H](O)[C@H]2O)c(=O)n1`, for which the Potency result is “inactive”.

Test system in a further experiment: not listed separately
Put plainly: Cellular Toxicity (caspase-3) Mesangial (AID 660).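 Note: cells exposed to compound for 16 h before the caspase read.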 Particulars: mesangial cells, normalized: DMSO 0%, 100 µM tamoxifen 100%; series mostly up to 91.7 µM. In outline:
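Concentration-response qHTS: compound-induced rise in caspase 3/7 luminescence in human mesangial cells after 16 h, normalized to DMSO and 100 uM tamoxifen controls.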
With `COC(=O)[C@H]1[C@H]2C[C@@H]3c4[nH]c5cc(OC)ccc5c4CCN3C[C@H]2C[C@@H](OC(=O)c2cc(OC)c(OC)c(OC)c2)[C@@H]1OC`, the call was inactive.

In the case of `CCCCOCCOCCOCc1cc2c(cc1CCC)OCO2`, the outcome was inactive.

Regarding `O=c1[nH]c(=O)n([C@H]2C[C@H](O)[C@@H](CO)O2)cc1Br`, the call was inactive.

On to `NC(=Nc1ccccc1)Nc1ccccc1`, for which the compound was classed as inactive.

In the case of `Nc1ncn([C@@H]2O[C@H](CO)[C@@H](O)[C@H]2O)c(=O)n1`, the outcome was inactive.

Test system in a further experiment: not listed separately
Put plainly: Cellular Toxicity (caspase-3) SK-N-SH (AID 661). Note: potency is the fitted concentration of half-maximal effect. Particulars: SK-N-SH caspase-3 activation, qHTS; caspase-3 activation: at 91.7 µM (top of the series), DMSO as zero, staurosporine as full. Summed up:
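Caspase 3/7 activation is measured as a luminescence increase from aminoluciferin released by substrate cleavage in SK-N-SH cells after 16 hr compound treatment; values are AC50 from concentration-response curves.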
For `COC(=O)[C@H]1[C@H]2C[C@@H]3c4[nH]c5cc(OC)ccc5c4CCN3C[C@H]2C[C@@H](OC(=O)c2cc(OC)c(OC)c(OC)c2)[C@@H]1OC`, the caspase-3 activation is 87.8% (active).

As for `CCCCOCCOCCOCc1cc2c(cc1CCC)OCO2`, the caspase-3 activation is 1.34%.

With `O=c1[nH]c(=O)n([C@H]2C[C@H](O)[C@@H](CO)O2)cc1Br`, the caspase-3 activation was -0.482%.

For the compound `NC(=Nc1ccccc1)Nc1ccccc1`, the caspase-3 activation is 0.122%.

As for `Nc1ncn([C@@H]2O[C@H](CO)[C@@H](O)[C@H]2O)c(=O)n1`, the Potency is 31.6 µM (active).

Test system in the next experiment: not listed separately
Put plainly: Cellular Toxicity (caspase-3) H-4-II-E (AID 663).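 Note: cells exposed to compound for 16 hr before readout.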 The conditions noted are these: H-4-II-E rat hepatoma, scaled: DMSO 0%, 100 µM tamoxifen 100%; series mostly up to 92.2 µM. Summed up: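 Apoptosis induction is scored as increased luminescence from caspase 3/7 substrate cleavage in rat hepatoma H-4-II-E cells exposed to compound for 16 hr. Activity is scaled between DMSO and 100 uM tamoxifen.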
Regarding `CCCCOCCOCCOCc1cc2c(cc1CCC)OCO2`, the compound was classed as inactive.

As to `O=c1[nH]c(=O)n([C@H]2C[C@H](O)[C@@H](CO)O2)cc1Br`, the call was inactive.

Turning to `NC(=Nc1ccccc1)Nc1ccccc1`, the compound was classed as inactive.

For `Nc1ncn([C@@H]2O[C@H](CO)[C@@H](O)[C@H]2O)c(=O)n1`, the call was inactive.

Test system in the next experiment: not listed separately
The experiment is described as follows: Cellular Toxicity (caspase-3) N2a (AID 665).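 Note: compound exposure lasted 16 h at 37 °C before readout.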 The conditions noted are these: N2a cells, luminescence, normalized: DMSO 0%, 10 µM staurosporine 100%; series mostly up to 92.2 µM. In outline: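 Plated mouse neuroblastoma N2a cells received titrated compounds for 16 h in complete medium. Caspase activity was then detected with a peptide-aminoluciferin luminescent reagent.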
For the compound `COC(=O)[C@H]1[C@H]2C[C@@H]3c4[nH]c5cc(OC)ccc5c4CCN3C[C@H]2C[C@@H](OC(=O)c2cc(OC)c(OC)c(OC)c2)[C@@H]1OC`, the compound was classed as inactive.

In the case of `CCCCOCCOCCOCc1cc2c(cc1CCC)OCO2`, the result was inactive.

In the case of `O=c1[nH]c(=O)n([C@H]2C[C@H](O)[C@@H](CO)O2)cc1Br`, the call was inactive.

Regarding `NC(=Nc1ccccc1)Nc1ccccc1`, the compound was called inactive.

Regarding `Nc1ncn([C@@H]2O[C@H](CO)[C@@H](O)[C@H]2O)c(=O)n1`, the compound was called inactive.

Test system in another experiment: not listed separately
The experiment is described as follows: Cellular Toxicity (caspase-3) NIH 3T3 (AID 666).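 Note: caspase signal read after 16 h compound exposure.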 The conditions noted are these: NIH 3T3 caspase-3 activation, apoptosis/toxicity, 0% DMSO, 100% is 100 µM tamoxifen; series mostly up to 92.2 µM. Summed up:
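Concentration-response qHTS in NIH 3T3 mouse fibroblasts scores caspase-3/7 activation as rising luminescence after 16 hr compound exposure. Signals are scaled between DMSO-only and 100 uM tamoxifen.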
For the compound `COC(=O)[C@H]1[C@H]2C[C@@H]3c4[nH]c5cc(OC)ccc5c4CCN3C[C@H]2C[C@@H](OC(=O)c2cc(OC)c(OC)c(OC)c2)[C@@H]1OC`, the outcome was inactive.

As to `CCCCOCCOCCOCc1cc2c(cc1CCC)OCO2`, the result was inactive.

With `O=c1[nH]c(=O)n([C@H]2C[C@H](O)[C@@H](CO)O2)cc1Br`, the outcome was inactive.

For `NC(=Nc1ccccc1)Nc1ccccc1`, the outcome was inactive.

`Nc1ncn([C@@H]2O[C@H](CO)[C@@H](O)[C@H]2O)c(=O)n1`: the call was inactive.

Test system in a further experiment: not listed separately
Put plainly: Cellular Toxicity (caspase-3) Renal Proximal Tubule (AID 667).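 Note: cells exposed to compound for 16 hours at 37 °C before detection.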 Particulars: renal proximal tubule cells, primary cells freshly taken from rat, solvent-only wells 0%, staurosporine 100%; series mostly up to 91.7 µM. In outline: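 In qHTS format, rat primary proximal tubule cells seeded at 1000 per well are exposed to compounds for 16 hours at 37 °C. An increase in Caspase-Glo 3/7 luminescence indicates caspase activation.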
As for `COC(=O)[C@H]1[C@H]2C[C@@H]3c4[nH]c5cc(OC)ccc5c4CCN3C[C@H]2C[C@@H](OC(=O)c2cc(OC)c(OC)c(OC)c2)[C@@H]1OC`, the compound was called inactive.

For `CCCCOCCOCCOCc1cc2c(cc1CCC)OCO2`, the outcome was inactive.

As to `O=c1[nH]c(=O)n([C@H]2C[C@H](O)[C@@H](CO)O2)cc1Br`, the compound was called inactive.

As for `NC(=Nc1ccccc1)Nc1ccccc1`, the compound was classed as inactive.

With `Nc1ncn([C@@H]2O[C@H](CO)[C@@H](O)[C@H]2O)c(=O)n1`, the compound was classed as inactive.

The target of another experiment is Guanine nucleotide-binding protein G(i) subunit alpha-1 (Homo sapiens) (UniProt P63096). The experiment is described as follows: qHTS Assay for Inhibitors of RGS12 GoLoco Motif Activity (Green Fluorophore) (AID 879).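 Note: negative values mean loss of peptide binding seen as reduced polarization.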 Particulars: Galphai1/FITC-RGS12 GoLoco peptide, fluorescence polarization; series mostly up to 57.1 µM. Summed up: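 Fluorescence polarization assay: 50 nM Gαi1 with 10 nM FITC-labeled RGS12 GoLoco peptide in 10 mM Tris pH 7.5, 150 mM NaCl, 0.1 mM GDP, 0.05% NP40, 10 min at room temperature with compound.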
Chain of Guanine nucleotide-binding protein G(i) subunit alpha-1 (Homo sapiens) (P63096 whole entry, looked up): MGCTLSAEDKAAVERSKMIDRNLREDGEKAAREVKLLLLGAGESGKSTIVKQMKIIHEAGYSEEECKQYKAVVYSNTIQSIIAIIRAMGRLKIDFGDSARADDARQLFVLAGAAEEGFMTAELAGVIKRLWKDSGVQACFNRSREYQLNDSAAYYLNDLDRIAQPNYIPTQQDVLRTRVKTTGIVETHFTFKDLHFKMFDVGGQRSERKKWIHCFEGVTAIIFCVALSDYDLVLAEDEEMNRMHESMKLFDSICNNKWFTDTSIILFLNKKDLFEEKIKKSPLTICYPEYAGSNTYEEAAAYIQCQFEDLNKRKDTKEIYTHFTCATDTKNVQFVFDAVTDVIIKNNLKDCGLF
In general terms: qHTS replaces the single test concentration by a dilution series.
Consider `COC(=O)[C@H]1[C@H]2C[C@@H]3c4[nH]c5cc(OC)ccc5c4CCN3C[C@H]2C[C@@H](OC(=O)c2cc(OC)c(OC)c(OC)c2)[C@@H]1OC`, for which the Potency entry is “inactive”.

Regarding `CCn1nc(C(=O)O)c(=O)c2cc3c(cc21)OCO3`, the Potency result was “inactive”.

On to `C(=C\c1ccccc1)/CN1CCN(C(c2ccccc2)c2ccccc2)CC1`, for which the Potency result is “inactive”.

For `CCCN(CCC)CCc1cccc2c1CC(=O)N2`, the Potency result was “inactive”.

As to `Cc1ccc(Cl)c(Nc2ccccc2C(=O)O)c1Cl`, the Potency result is “inactive”.

In the case of `OCCN1CCN(CCCN2c3ccccc3C=Cc3ccccc32)CC1`, the Potency entry was “inactive”.

As to `COc1cc2c(cc1OC)-c1cc(=Nc3c(C)cc(C)cc3C)n(C)c(=O)n1CC2`, the Potency entry is “inactive”.

`O=C(O)CCCCCCCC(=O)O`: the Potency entry is “inactive”.

For the compound `C[C@H](CS)C(=O)N1CCC[C@H]1C(=O)O`, the Potency entry was “inactive”.

With `O=c1[nH]c(=O)n([C@H]2C[C@H](O)[C@@H](CO)O2)cc1Br`, the Potency entry was “inactive”.

Regarding `CCCCNc1c(C(=O)OCC)c(C)nc2c1cnn2CC`, the Potency entry is “inactive”.

In the case of `CCc1c(C)[nH]c2c1C(=O)C(CN1CCOCC1)CC2` (stereo not drawn), the Potency entry was “inactive”.

For `O=C(O)CP(=O)(O)O`, the Potency entry was “inactive”.

For the compound `C[C@]12CCC(=O)C=C1CC[C@@H]1[C@@H]2CC[C@@]2(C)[C@H]1CC[C@]2(O)C(=O)CO`, the Potency result was “inactive”.

For `Cc1nc2sccn2c(=O)c1CCN1CCC(=C(c2ccc(F)cc2)c2ccc(F)cc2)CC1`, the Potency entry is “inactive”.

In the case of `C[C@]12CCC(=O)C=C1CC[C@@H]1[C@@H]2C(=O)C[C@@]2(C)[C@H]1CC[C@]2(O)C(=O)CO`, the Potency entry was “inactive”.

For the compound `C[C@]12C=CC(=O)C=C1CC[C@H]1[C@@H]3C[C@@H](O)[C@](O)(C(=O)CO)[C@@]3(C)C[C@H](O)[C@@]12F`, the Potency entry was “inactive”.

Consider `Nc1ncn([C@@H]2O[C@H](CO)[C@@H](O)[C@H]2O)c(=O)n1`, for which the Potency result is “inactive”.

For `N[C@@H](COP(=O)(O)O)C(=O)O`, the Potency result is “inactive”.

For `C[N+](C)(C)CCOC(N)=O`, the Potency result is “inactive”.
